Only some compounds are listed: those with a hit (about 2.3% of all), similar ones and a draw of the others.
CHO-K1 Ca antag: nonselective inhibitor or artifact in parental CHO-K1 cells; hit rate 0.6% among 360,000; ATP-induced calcium, Fluo-8 fluorescence; inhibition, % at 3 µM;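 active = inhibition above a per-plate cutoff, the plate's mean sample inhibition plus 3 SD, cut at about 24% in these data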;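 also: 0% = DMSO plus EC80 ATP and 100% = DMSO alone without ATP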
M1 PAM: human CHRM1 positive allosteric modulation; activation, % at 3 µM; hit rate 0.088% among 360,000; CHO-K1 hM1, Fluo-8 calcium fluorescence, ACh EC20; 0% = ACh EC20, 100% = maximal ACh; P11229; AID 588819; in the data active = activation above about 19%, passing the limit was not always enough
Target sequence (P11229 whole entry, looked up): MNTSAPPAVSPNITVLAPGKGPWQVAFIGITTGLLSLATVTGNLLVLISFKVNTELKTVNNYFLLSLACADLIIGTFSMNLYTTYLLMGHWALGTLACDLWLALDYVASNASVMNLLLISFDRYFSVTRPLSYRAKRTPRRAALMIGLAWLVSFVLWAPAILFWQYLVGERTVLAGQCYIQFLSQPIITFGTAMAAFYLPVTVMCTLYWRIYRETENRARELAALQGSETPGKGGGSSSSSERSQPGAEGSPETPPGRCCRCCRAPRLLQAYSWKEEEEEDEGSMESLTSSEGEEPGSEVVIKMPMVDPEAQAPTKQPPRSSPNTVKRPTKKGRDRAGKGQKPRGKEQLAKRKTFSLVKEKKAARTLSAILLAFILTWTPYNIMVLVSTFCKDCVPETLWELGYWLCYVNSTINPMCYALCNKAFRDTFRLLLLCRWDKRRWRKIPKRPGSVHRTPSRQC
CHO-K1 Ca PAM: M1 PAM counterscreen hit in parental CHO-K1 cells. ATP EC20, Fluo-8 calcium fluorescence; 0% at ATP EC20, 100% at ATP max. activation, % at 3 µM. hit rate 0.02% among 360,000;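 active = activation above the run cutoff, the mean activation of all test compounds plus 3 SD, cut at about 40% in these data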;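 also: peak over basal fluorescence ratio in a 140 s read after ATP addition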
M1 antag: human CHRM1 antagonism. P11229. CHO-K1 hM1, Fluo-8 calcium fluorescence, ACh EC80 antagonist. inhibition, % at 3 µM. hit rate 1.3% among 360,000;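 active = percent inhibition above its own plate's cutoff, namely the mean of that plate's compound wells plus 3 SD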;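 also: peak over basal fluorescence ratio during 140 s after agonist addition; 0% = ACh EC80 plus DMSO and 100% = DMSO alone without agonist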
M1 ag: human M1 muscarinic receptor agonism. activation, % at 3 µM. AID 588814. hit rate 0.33% among 360,000. CHO-K1 hM1, Fluo-8 calcium fluorescence, agonist mode; 0% DMSO, 100% acetylcholine EC100. P11229;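 active = activation above the run's mean compound activation plus 3 SD, cut at about 16% in these data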;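 also: peak over basal fluorescence ratio within a 140 s kinetic read after compound addition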
M1 ag parental: M1 agonist counterscreen hit in parental CHO-K1 cells | hit rate 0.48% among 360,000 | activation, % at 3 µM | Fluo-8 calcium fluorescence; scaled to maximal ATP response, vehicle zero; in the data active = activation above about 15%;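 also: untransfected CHO-K1 host cells lacking M1 receptor as counterscreen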
The depositor's hits bear a star; . = no result shown; ! = a repeat was not active.

SMILES | CHO-K1 Ca antag | M1 PAM | CHO-K1 Ca PAM | M1 antag | M1 ag | M1 ag parental
COCCOC(=O)c1[nH]c2c(c1C)C(=O)CC(c1ccc(N(C)C)cc1)C2 (stereo not drawn) | 6.2 | -5.5 | 5.5 | -4.3 | 4.9 | 16.5*
C=C[C@H]1CN2CC[C@H]1C[C@@H]2[C@@H](O)c1ccnc2ccc(OC)cc12 | 24.9*! | 0.2 | -5.2 | -11.8 | -5.6 | 3.6
S=C(Nc1ccccc1Cl)NC1CCN(Cc2ccccc2)CC1 | 7.9 | 0.2 | -0.9 | -3.9 | 1.1 | 0.7
NC(=O)C1CCN(C(=O)c2ccc(NS(=O)(=O)/C=C/c3ccccc3)cc2)CC1 | -12.7 | 15.2 | 7.0 | -21.5 | -0.9 | 0.2
COc1ccc(S(=O)(=O)NCCSCc2ccco2)cc1Cl | 11.4 | 22.5* | 1.8 | -29.8 | 3.9 | -0.5
Cc1cccc2cc(CN(Cc3nnnn3Cc3ccco3)C3CCCC3)c3nnnn3c12 | -10.0 | 7.7 | 6.4 | -14.0 | -2.6 | 0.2
Cc1cc(OCc2cc(C(=O)N3CCN(C)C(=O)[C@@H]3C)no2)cc(C)c1Cl | 10.1 | -13.1 | -9.8 | 38.5* | 5.4 | 14.9
COc1ccc(-c2n[nH]c(C)c2-c2ccc(Cl)cc2)c(O)c1 | -0.3 | 5.3 | 1.7 | -10.3 | -2.5 | 0.0
CCN(CC)CCCNc1ncnc2scc(-c3ccc(F)cc3)c12 | -13.3 | -19.7 | 16.3 | 33.9* | -9.1 | 0.2
CCCCC(=O)NNC(=S)NCc1ccccc1 | -23.6 | 3.2 | 11.1 | 38.9* | -3.4 | 0.1
CCOC(=O)c1cc2n(n1)C(C(F)(F)C(F)(F)F)CC(C)N2 (stereo not drawn) | -2.1 | 19.4 | 12.1 | -33.0 | 17.5* | -0.4
COc1ccc(C2CC(=O)Oc3cc(C)cc(C)c32)cc1 (stereo not drawn) | -15.1 | -1.1 | 26.6 | -2.2 | -3.4 | 1.4
O=Nc1c(O)n(Cc2ccccc2)c2ccccc12 | -12.8 | 18.2 | -6.4 | -15.8 | 16.2* | 0.2
OCCC1CN(Cc2cc3c(cc2Cl)OCO3)CCN1C1CCCC1 (stereo not drawn) | 9.8 | -18.5 | 0.3 | 38.3* | -7.5 | 1.1
CCOc1ccc(CCNC(=O)Nc2cccc(OC)c2)cc1OCC | 0.5 | -1.4 | 6.6 | 2.6 | -0.4 | 6.3
COC(=O)c1c(N2C(=O)CC(Sc3ccccc3C(=O)O)C2=O)sc2c1CCCC2 (stereo not drawn) | 6.3 | -10.6 | -8.3 | 14.9 | -5.6 | -0.5
Nc1nc(N)c(N=O)c(Nc2ccc(Cl)c(Cl)c2)n1 | -34.5 | . | 52.9* | . | . | 9.3
CCSc1cc(N2CCCC2)nc(-c2ccccc2Cl)n1 | 9.3 | 2.4 | -9.6 | -2.8 | -1.6 | 0.2
COc1ccc(OC)c2nc(-c3ccc4c(c3)OCO4)ccc12 | -6.8 | 11.2 | -7.5 | -11.9 | -2.2 | -0.9
Cc1cc(C(=O)Nc2cccc3c2O[C@H](CN(C)CC2CC2)[C@@H](C)CN([C@H](C)CO)C3=O)n(C)n1 | -28.1 | 6.8 | 56.1* | -5.8 | 5.1 | 9.9
CCCn1c(C(C)NC(=O)c2ccccc2)n[nH]c1=S (stereo not drawn) | -0.2 | 5.5 | 11.6 | -10.6 | -2.1 | 17.0*
Cc1cc(C)cc(OCC(O)CN2CCC(CN3C(=O)c4cccc5cccc(c45)C3=O)CC2)c1 (stereo not drawn) | 4.2 | -19.9 | -4.1 | 47.9* | 2.4 | 7.6
CSc1nc(O)c(C(c2cccc([N+](=O)[O-])c2)c2c(O)nc(SC)[nH]c2=O)c(=O)[nH]1 | -10.3 | 7.9 | 8.6 | -4.7 | 1.1 | -0.3
O=C(O)c1ccc2c(c1)SC1=NS(=O)(=O)CCN12 | -14.7 | 6.1 | 29.8 | -7.2 | -3.6 | 0.9
CC(=O)N1CCSc2ccc(S(=O)(=O)Nc3ccc(C)cc3)cc21 | -16.1 | -5.1 | 10.1 | 2.5 | 0.1 | 9.5
SMILES | CHO-K1 Ca antag | M1 PAM | CHO-K1 Ca PAM | M1 antag | M1 ag | M1 ag parental
COc1ccc(OCCCC(=O)OCC(=O)N2CCN(S(=O)(=O)c3ccc(C)cc3C)CC2)cc1 | 2.5 | 4.2 | 4.6 | 8.9 | 10.7 | 10.0
COC(=O)c1cc(=O)nc(NN=Cc2ccco2)s1 | 0.3 | 7.6 | 12.5 | -11.2 | -1.9 | 0.8
CCC(c1nnnn1Cc1cccs1)N1CCN(c2nc3ccccc3s2)CC1 (stereo not drawn) | 47.6* | . | 6.8 | 16.4 | -2.0 | 4.5
COc1ccc(C(CNC(=O)c2cccc(S(=O)(=O)Nc3ccc(F)cc3)c2)N2CCCC2)cc1 (stereo not drawn) | 4.0 | 7.0 | 18.6 | -13.9 | -5.8 | 2.1
O=C(c1ccc2c(c1)OCO2)C1CCCN(Cc2ccc3cccc(F)c3n2)C1 (stereo not drawn) | -3.5 | -28.1 | -7.2 | 21.0 | -10.9 | 1.0
COCCNC(=O)CCc1nnc(C2(c3ccc(Cl)cc3)CCC2)o1 | 10.8 | 8.3 | 4.2 | 1.2 | -7.3 | 15.8*
CC1(c2ccc3c(c2)OCCO3)NC(=O)N(CC(=O)Nc2ccccc2)C1=O (stereo not drawn) | -24.5 | 9.1 | 8.5 | -1.4 | 6.2 | 3.6
CCOC(=O)N1CCN(C(=S)Nc2ccccc2C(C)C)CC1 | 3.7 | -7.1 | -10.0 | 17.2 | 10.1 | 0.0
CCOC(=O)C1CCN(C(=O)COC(=O)/C=C/c2ccccc2)CC1 | -4.1 | 12.2 | 1.1 | -9.9 | 4.7 | 0.0
N#CC1=C(N)Oc2cc(O)c(Cl)cc2C1c1ccccc1F (stereo not drawn) | -6.5 | -14.6 | -6.1 | 20.2 | 25.8* | 1.7
O=C(NCC1CCCO1)c1ccc(Br)c(S(=O)(=O)N2CCOCC2)c1 (stereo not drawn) | 4.9 | 2.0 | -8.0 | -2.2 | -2.0 | -0.1
O=C(C1CCCN(S(=O)(=O)c2cccs2)C1)N1CCN(C2CCCCC2)CC1 (stereo not drawn) | -3.0 | -17.1 | -3.7 | 17.3* | -9.6 | 0.5
COc1cc(OC)c(OC)cc1CNCCNC(=O)c1ccco1 | 8.3 | 0.4 | 14.6 | 2.7 | -6.0 | -0.5
CC(C)C(=O)Nc1nnc(NC(=S)Nc2ccccc2)s1 | -1.9 | 9.1 | 9.5 | -2.9 | -6.9 | 19.2*
Cc1ccc(NC(=O)Nc2cccc([N+](=O)[O-])c2)cc1F | 16.6 | -16.2 | 13.4 | 26.2 | 1.2 | 15.4*
O=C(NCC(Cl)c1ccc2ccccc2c1)c1c(F)cccc1F (stereo not drawn) | 6.7 | 2.9 | 6.9 | -5.7 | 5.3 | 19.7*
CC(=O)NC1=NN(C(C)=O)C(c2ccco2)S1 (stereo not drawn) | 22.1 | 17.4 | -22.8 | -6.8 | 1.7 | 0.2
CCC(c1ccc(O)cc1)C(CC)c1ccc(O)cc1 (stereo not drawn) | 7.1 | -12.6 | 5.5 | -2.5 | -3.5 | 0.4
CC(C)(C)c1ccccc1OCCN1CCCC1 | -1.6 | -21.7 | 24.4 | 42.6* | -8.8 | 2.3
CCn1cc(/C=N/NS(=O)(=O)c2ccc(OC)cc2)c(C)n1 | 15.2 | 13.8 | -7.8 | -34.3 | 20.7* | 1.0
